Screening data as filed in PubChem.
Only some compounds are listed: those with a hit (about 0.78% of all), similar ones and a draw of the others.
APE1 inh: qHTS Assay for Inhibitors of the Human Apurinic/apyrimidinic Endonuclease 1 (APE1); DNA repair nuclease/redox regulator APEX1 (Homo sapiens), P27695; recombinant APE1, TAMRA/BHQ-2 abasic DNA cleavage fluorescence; 350,000 compounds, 0.35% hits; AID 2517, 2012; Potency, µM (doses to about 65.8 µM), for the others: at the highest dose activity change, negative = inhibition, most hits filed as inhibitors;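 further: plate controls were vehicle for no effect and reference inhibitor for full effect; nearly all actives have a fitted effect of over 55% in size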
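Activity was derived from the fluorescence gain between first and third kinetic reads (60 s intervals, ex 525/em 598 nm) after 50 nM THF-abasic TAMRA/BHQ-2 duplex was added to 0.75 nM APE1 preincubated 15 min with compound.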
L3MBTL1 inh-1: qHTS Assay for the Inhibitors of L3MBTL1; Lethal(3)malignant brain tumor-like protein 1 (Homo sapiens), Q9Y468; AlphaScreen L3MBTL1–H3K9me1 peptide binding; Potency, µM (series often up to 57.1 µM), inactives show at the top dose activity, negative = inhibition, hits mostly inhibitors; 230,000 compounds, 0.66% hits; AID 485360, 2010; further: on the % scale 0 is the no-effect control and ±100 the full control effect; nearly all actives have a fitted effect of over 60% in size
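First, the protein-peptide complex forms for 30 min at room temperature (L3MBTL1 50 nM, biotinylated H3K9me1 peptide 75 nM). Next, compounds are pin-transferred and incubated 30 min. Finally, AlphaScreen beads are added and read after 30 min.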
BLM helicase inh: qHTS Assay for Inhibitors of Bloom's syndrome helicase (BLM); RecQ-like DNA helicase BLM (Homo sapiens), P54132; recombinant BLM DNA unwinding, fluorescence dequenching; Potency, µM (top dose mostly 56.1 µM), without a hit: at the top dose activity change, negative = inhibition, actives largely listed as inhibitors; 350,000 compounds, 0.2% hits; AID 2528, 2010;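 further: plate controls were vehicle for no effect and no enzyme for full effect; nearly all actives have a fitted effect of over 35% in size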
RECQ1 inh-1: qHTS Assay for Inhibitors of RecQ-Like Dna Helicase 1 (RECQ1); RECQ1 DNA unwinding, red fluorescence kinetic read; ATP-dependent DNA helicase Q1 (Homo sapiens), P46063; AID 2549, 2010; Potency, µM (titrated, usually from 57.3 µM), inactives show at the highest dose activity, negative = inhibition, most hits filed as inhibitors; 240,000 compounds, 0.54% hits;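 further: plate controls were vehicle for no effect and no enzyme for full effect; nearly all actives have a fitted effect of over 30% in size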
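50 nM RECQ1T1 preincubated 15 min with compound in Tris pH 8.0 buffer with MgCl2, DTT, Tween-20 and 2.5 ug/ml poly(dI-dC); started with 200 nM TAMRA/BHQ-2 forked duplex and 2 mM ATP. Unwinding read as fluorescence (525/598 nm), two reads 2 h apart.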
RECQ1 inh conf: Confirmation qHTS Assay for Inhibitors of RecQ-Like Dna Helicase 1 (RECQ1); shares compounds with RECQ1 inh-1; RECQ1 helicase DNA unwinding, fluorescence; Potency, µM (highest dose often 229 µM), for inactives: at the top dose activity change, negative = inhibition, actives largely listed as inhibitors; 610 compounds, 28% hits; further: on the % scale 0 is the no-effect control and ±100 the full control effect; nearly all actives have a fitted effect of over 45% in size
RECQ1 ADP FP: Counterscreen for RECQ1 Inhibitors: ADP Fluorescence Polarization Displacement Assay; Potency, µM (doses to about 228 µM), for the others: at the top dose activity change, negative = inhibition, hits mostly inhibitors; ADP fluorescence polarization displacement counterscreen; 530 compounds, 27% hits; shares compounds with RECQ1 inh-1; further: on the % scale 0 is the no-effect control and ±100 the full control effect; nearly all actives have a fitted effect of over 45% in size
RECQ1 inh-2: Confirmation qHTS Assay for Inhibitors of RecQ-Like Dna Helicase 1 (RECQ1) - Round 2 Cherry Picks. shares compounds with RECQ1 inh-1. recombinant RECQ1 DNA unwinding, red fluorescence. Potency, µM (series often up to 119 µM), inactives show at the top dose activity, negative = inhibition, most hits filed as inhibitors. 1,100 compounds, 15% hits. AID 504841, 2011; further: on the % scale 0 is the no-effect control and ±100 the full control effect; nearly all actives have a fitted effect of over 50% in size
L3MBTL1 inh-2: qHTS Assay for the Inhibitors of L3MBTL1: Hit Validation. shares compounds with L3MBTL1 inh-1. L3MBTL1 methyl-lysine binding inhibition, biochemical qHTS. Potency, µM, most hits filed as inhibitors. 500 compounds, 91% hits. AID 540279, 2011; further: nearly all actives have a fitted effect of over 70% in size
AlphaScreen ctr2: qHTS Assay for the Inhibitors of L3MBTL1: Hit Validationin AlphaScreen Counterscreen; AID 602224, 2012; 500 tested, under 10 active; AlphaScreen counterscreen, signal inhibition; shares compounds with L3MBTL1 inh-1; Potency, µM (titrated, usually from 57.1 µM), inactives show at the highest dose activity change, negative = inhibition, usual class: inhibitors; further: 0% is about no effect
Active calls of the source: *; i = inactive; ? = inconclusive; · = no result given; ! = repeats disagree; [ ] = another dose, or the depositor's remark. The call rests on the fitted dose curve; in most records, active means well fitted curve in the direction sought with a large enough effect; inconclusive means small, poorly fitted or top-dose-only effect, or another doubt; inactive means no such curve, though single readings can be large; an effect the other way counts as inactive or inconclusive. Potency means the concentration at half of the fitted maximal effect.

SMILES	APE1 inh	L3MBTL1 inh-1	BLM helicase inh	RECQ1 inh-1	L3MBTL1 inh-2	AlphaScreen ctr2	others
COC(=O)C1CCN(C(=O)c2cc(-c3ccco3)nc3ccccc23)CC1	?	0.79µM*	·	·	5.3*	2%
O=[N+]([O-])c1cc(F)c2cccnc2c1O	-5%	13µM*	?	?	6*	-60%	RECQ1 inh-2=20%
CSCCOC(=O)c1[nH]c2c(c1C)C(=O)CC(c1ccco1)C2 (configuration not stated)	13µM*	35µM*	-29%	-21%	19*	-5%
CCC(=O)O[C@@H]1CC(=O)O[C@H](C)C/C=C/C=C/[C@H](O)[C@H](C)C[C@H](CC=O)[C@H](O[C@@H]2O[C@H](C)[C@@H](O[C@H]3C[C@@](C)(O)[C@@H](OC(=O)CC)[C@H](C)O3)[C@H](N(C)C)[C@H]2O)[C@H]1OC	-3%[21 µM]	·	·	·	·	·
N#Cc1c(=O)c2nc(NCCCO)ncc2n2c(=O)c3ccccc3[nH]c12	?	10µM*	-20%	-14%	6*	45%
N#CCCCS(=O)(=O)c1nnnn1C1CCCCC1	1%	·	0%	-6%	·	·
CCN(CC)S(=O)(=O)c1ccc(N2CCOCC2)c(NC(=O)c2c3c(nc4ccccc24)CCC3)c1	?	28µM*	-19%	16µM*	8.4*	0%	RECQ1 inh-2=?
OC(COc1ccc(Cl)cc1)CN1CCN(c2cccc(Cl)c2)CC1 (configuration not stated)	10%	·	-12%	35µM*	·	·	RECQ1 inh-2=?
COc1ccc2cc3c(N)c(C(=O)NCc4ccco4)sc3nc2c1	-9%	-1%	-16%	-17%	·	·
CCN(CC)C1=CC2=CC(=C(C#N)C#N)CCC2CC1 (configuration not stated)	1%	-2%	-29%	11%	·	·
CC(=O)Oc1ccc(C(=O)Nc2ccc3c(c2)C(=O)N(CCC(=O)O)C3=O)cc1	-1%	·	-3%	-14%	·	·	RECQ1 inh conf=?;RECQ1 ADP FP=?
CCCC[N+](C)(C)CCC(=O)NC(C)(C)CS(=O)(=O)[O-]	1%	20µM*	1%	-9%	21*	-1%
O=C(O)c1cc(-c2ccco2)nc2ccc(Br)cc12	13µM*	4.5µM*	-12%	3.2µM*!	2.4*	1%	RECQ1 inh conf=45µM*;RECQ1 ADP FP=?;RECQ1 inh-2=?
C=CCn1c(C)cc(C(=O)Cn2ncc(Cl)c(Cl)c2=O)c1C	?	14µM*	-24%	10µM*	?	0%	RECQ1 inh-2=-22%
COc1cccc(CNC(=O)c2ccc3nc(CCc4ccccc4)oc3c2)c1OC	·	·	-4%	·	·	·
Cc1ccc(C)c(/C(O)=C2/C(=O)C(=O)N(CCN3CCOCC3)C2c2ccco2)c1 (configuration not stated)	1%	25µM*	6%	0%	11*	6%
O=C(O)c1cc(N(Cc2ccccc2O)Cc2ccccc2O)ccc1O	?	·	-10%	?	·	·	RECQ1 inh-2=?
O=C1C=CC2=C3c4cc(O)c(O)cc4C[C@]3(O)COC2=C1	10µM*	·	-11%	11µM*	·	·	RECQ1 inh conf=112µM*;RECQ1 ADP FP=6.3µM*
Nc1c(C(=O)OCC(=O)Nc2cccc([N+](=O)[O-])c2)[nH]c(=O)[nH]c1=O	?	32µM*	·	·	24*	8%
Cc1cc(C)c2nc(N3C(=O)C(O)=C(C(=O)c4ccco4)C3c3ccc(O)cc3)sc2c1 (configuration not stated)	-11%	-16%	·	·	·	·
O=C(CSc1nnc(C2COc3ccccc3O2)o1)NC1CCCCC1 (configuration not stated)	0%	-2%	0%	0%	·	·
O=C(O)CC/C(=C\c1cccc(NC(=O)c2ccccc2Cl)c1)c1nc2ccccc2s1	?	35µM*	-18%	?	?	-3%	RECQ1 inh-2=?
CCCCNS(=O)(=O)c1ccc2nc(-c3cccnc3)cc(C(=O)NCCCOC(C)C)c2c1	·	·	-6%	·	·	·
Cn1nnc(NC(=O)c2ccc(C(C)(C)C)cc2)n1	12%	4%	0%	20µM*	·	·	RECQ1 inh-2=-7%
O=C(NC(Cc1ccccc1)C(=O)O)/C(=C\c1cccc([N+](=O)[O-])c1)NC(=O)c1ccco1 (configuration not stated)	38%	·	-1%	·	·	·
SMILES	APE1 inh	L3MBTL1 inh-1	BLM helicase inh	RECQ1 inh-1	L3MBTL1 inh-2	AlphaScreen ctr2	others
CCCCCC/C=C/c1ccc(C2C3C=CCC(C)C3C(=O)N2Cc2ccccc2)c(F)c1 (configuration not stated)	9%	·	-4%	1%	·	·
COc1ccc(S(=O)(=O)Nc2cc(Sc3ncn[nH]3)c(O)c3ccccc23)cc1	?	·	?	-7%	·	·
CC(=O)O[C@@H](C)C#C[Si](C)(C)c1ccccc1	2%	·	-1%	-7%	·	·
O=C(/C=C/c1ccco1)NCC1OCCc2ccccc21 (configuration not stated)	?	22µM*	?	?	6*	1%	RECQ1 inh-2=6.3µM*
Cc1cccc(N2CCN(S(=O)(=O)c3ccc4c(c3)CCN4C(=O)CCC(=O)O)CC2C)c1 (configuration not stated)	-4%	·	-5%	-8%	·	·	RECQ1 inh conf=?;RECQ1 ADP FP=?
Cc1[nH][nH]c(=O)c1C(c1ccc(-c2cccc(Cl)c2)o1)c1c(C)[nH][nH]c1=O	11%	·	?	11%	·	·
CCn1c(CSc2n[nH]c(N)n2)nc2cc(C(=O)O)ccc21	?	22%	-9%	32µM*	·	·	RECQ1 inh-2=56µM*
COCCn1c(C)cc(C(=O)COC(=O)c2cc3c(s2)CCC3)c1C	13µM*	10µM*	-25%	?	6.7*	?	RECQ1 inh-2=?
CCS(=O)(=O)N1CCCC(C(=O)NCCOC)C1 (configuration not stated)	·	·	0%	·	·	·
Cc1cc2c(c(=O)o1)C(c1ccc([N+](=O)[O-])o1)C(C#N)=C(N)O2 (configuration not stated)	8.9µM*	32µM*	-1%	22µM*	?	9%	RECQ1 inh-2=-19%
O=C(O)c1ccc2[nH]c3c(c2c1)CSCC3	7%	32µM*	-2%	2%	13*	2%
